# CYP2C9 inhib = blockers of cytochrome P450 2C9 activity – biochemical, luminescence, ADME assay, primary screen | P11712 | CYP2C9 Supersomes, luciferin-H conversion | inhibition, % at 5 µM | actives 20% (n = 96,000) | AID 777, 2007;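 active = blocking of liver enzyme CYP2C9 beyond about 50% at 5 µM, limit read from the data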
# CYP2C19 inhib = blockers of cytochrome P450 2C19 activity – biochemical, luminescence, ADME assay, primary screen; CYP2C19 Supersomes, luciferin-H EGE luminescence, 30 min; P33261; AID 778, 2007; actives 21% (n = 96,000); inhibition, % at 5 µM;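 active = CYP2C19 inhibition above a set limit at 5 µM in the primary screen, cut at about 50% in these data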;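 note: plate controls were negative control wells for no effect and 2.5 mM tranylcypromine positive control for full effect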
# Cav32 inh = Cav3.2 calcium influx blockers – cell-based, Fluo-4 calcium fluorescence, FDSS, MLSMR library, primary screen | Voltage-dependent T-type calcium channel subunit alpha-1H (Homo sapiens), O95180 | Cav3.2-expressing cells; stronger effect = lower value | B-score at 10 µM | actives 4% (n = 100,000) | AID 449739, 2010;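 active = single-dose well whose peak fluorescence ratio is a statistical outlier from its plate by either plate-standardised score or position-corrected B-score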
# CYP2C9 activ = human CYP2C9 activators, primary screen, biochemical, luminescence | recombinant CYP2C9, luciferin-H conversion; stronger effect = higher value; factor 1 = untreated enzyme, 0 = blocked | activation factor at 5 µM | actives 1.4% (n = 96,000) | AID 1024, 2008;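 active = activation factor of 2 or more for CYP2C9 at a 5 µM dose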;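 note: 0 = sulfaphenazole-blocked wells and 1 = vehicle-only wells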
# CYP2C19 activ = human CYP2C19 activators, primary screen, biochemical, luminescence. Cytochrome P450 2C19 (Homo sapiens), P33261. recombinant CYP2C19, luciferin-H EGE luminescence; stronger effect = higher value; 0 = fully inhibited enzyme, 1 = untreated enzyme. activation factor at 5 µM. 96,000 tested, under 10 active;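 active = activation factor of at least 2 at 5 µM in the primary screen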;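 note: 0 = wells with 2.5 mM tranylcypromine and 1 = vehicle-only wells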
# Numbers without * were called inactive; x = no result given. Only some compounds are listed: those with a hit (about 27% of all), similar ones and a draw of the others.
SMILES,CYP2C9 inhib,CYP2C19 inhib,Cav32 inh,CYP2C9 activ,CYP2C19 activ
O=S(=O)(c1ccc2nc(COc3ccccc3)[nH]c2c1)N1CCOCC1,-8,-19,0.39,1.1,1.2
O=C(Nc1nc2c(c(=O)[nH]1)CCCC2)C1CC1,0,-17,0.28,1,1.2
CCOC(=O)C1CCN(C(=O)CN(Cc2ccccc2)S(C)(=O)=O)CC1,-3,-2,0.059,1,1
COc1ccccc1C(=O)N1CCN(CCc2ccccc2)CC1,49,61*,0.54,0.5,0.4
CC[C@H](C)[C@H](NC(=O)c1ccc(Cl)cc1)C(=O)OCC(=O)c1ccc2c(c1)NC(=O)CO2,56*,46,0.74,0.4,0.5
COc1ccc(OC)c(C2C(C(C)=O)=C(O)C(=O)N2Cc2cccnc2)c1 (centres undefined),-3,-9,-0.029,1,1.1
Cc1[nH]c2ccccc2c1C(=O)Cn1c(=O)oc2ccccc21,58*,62*,0.033,0.4,0.4
O=C(/C=N\O)NCCCNCc1ccccc1,5,0,1.2,1,1
Cc1cccc(Oc2nc(-c3ccccc3)cc(C)c2S(C)(=O)=O)c1C,93*,63*,-3.9*,0.1,0.4
Cc1ccc(S(=O)(=O)N(C)c2ccc(C(=O)N3CCN(Cc4ccc5c(c4)OCO5)CC3)cc2)cc1,54*,55*,-3.2,0.5,0.4
Cc1onc(-c2c(F)cccc2Cl)c1C(=O)NC1CCSC1=O (centres undefined),65*,82*,-0.048,0.4,0.2
COCCn1c(=O)[nH]c2cc(C(=O)NCCN3CCN(c4cccc(Cl)c4)CC3)ccc2c1=O,x,x,1.4,x,x
CCOC(=O)c1ccc(NC(=O)CSc2nnc(C)n2-c2ccccc2)cc1,16,8,-1,0.8,0.9
C=CCOC(=O)C1=C[C@H](c2csc3ccccc23)C[C@H](OCc2ccc(CO)cc2)O1,x,x,-0.93,x,x
O=C(O)CCn1c(SCc2ccccc2)nc2ccccc21,8,3,0.066,0.9,1
CCCCCCNC(=O)C(C#N)c1nc2ccccc2nc1N1CCOCC1 (centres undefined),12,34,-3.3,0.9,0.7
N#Cc1c(NC(=O)c2ccc(-c3ccccc3[N+](=O)[O-])o2)sc2c1CCCC2,99*,50,-0.38,0,0.5
CCCCOc1ccc(C(=O)Nn2cnnc2)cc1,93*,93*,0.45,0.1,0.1
Cn1c(=O)oc2cc(S(=O)(=O)N3CCCC(C(=O)NCc4ccc5c(c4)OCO5)C3)ccc21 (centres undefined),68*,8,0.17,0.3,0.9
CC(=O)c1cc(CN2C(=O)c3ccccc3C2=O)cs1,20,96*,-0.4,0.8,0
CCOc1cc(C2Nc3ccccc3C(=O)N2c2ccccc2)ccc1O (centres undefined),96*,62*,0.041,0,0.4
Cc1noc(C)c1S(=O)(=O)N(C)CC(=O)NCc1ccccc1,-1,5,0.48,1,0.9
COc1ccc(S(=O)(=O)N(CCc2ccccc2)CC(=O)NCCCO)cc1,-17,51*,0.56,1.2,0.5
COc1ccccc1OCc1ccc(C(=O)n2nc(C)c(Cl)c2C)o1,-36,39,0.095,1.4,0.6
Cc1ccccc1-c1nnc(SCc2ccccc2F)o1,14,8,-0.98,0.9,0.9
SMILES,CYP2C9 inhib,CYP2C19 inhib,Cav32 inh,CYP2C9 activ,CYP2C19 activ
COc1ccccc1CNC(=O)N[C@@H](Cc1ccccc1)C(=O)O,21,70*,0.08,0.8,0.3
O=C(CN(c1ccc(Cl)c(C(F)(F)F)c1)S(=O)(=O)c1ccccc1)N/N=C/c1cccc2c1OCCO2,60*,46,x,0.4,0.5
COC(=O)c1c(NS(=O)(=O)Cc2ccccc2)sc2c1CCCC2,96*,93*,-4.2,0,0.1
CCn1c(=O)cc(OCC(=O)Nc2ccccc2C#N)c2ccccc21,41,30,-0.36,0.6,0.7
O=C(Nc1nccs1)C1C2/C=C\CCCCC21 (centres undefined),18,1,0.16,0.8,1
C/C(=N\NC(=O)c1csc(C)c1C)c1ccc(Cl)s1,-10,4,-0.034,1.1,1
Nc1nncn1C(=O)CCc1ccccc1,-15,4,1.3,1.2,1
O=c1c(-c2ccnn2-c2ccccc2F)cnc2n1CCS2,12,58*,0.64,0.9,0.4
CCN(CC(=O)Nc1cccc(C(C)=O)c1)S(=O)(=O)c1ccc(OC)cc1,44,45,-0.027,0.6,0.6
C=C1CCN([C@@H](CC(C)C)C(=O)NCCC(C)C)S(=O)(=O)c2ccccc21,x,x,-1.6,x,x

# High-throughput results as filed in PubChem.
